The text below walks through data of PubChem BioAssay (NCATS).

Results filed as inconclusive are left out. Calls of active or inactive are those of the source. The call rests on the fitted dose curve; in most records, active means well fitted inhibition curve with a large enough effect; inconclusive means small, poorly fitted or top-dose-only effect; inactive means flat fitted curve, though single readings scatter.

Assay in all cases: qHTS profiling for inhibitors of Plasmodium falciparum proliferation (AID 504749); further: nearly all actives have a fitted effect of over 60% in size
Details in all cases: P. falciparum in erythrocytes, SYBR Green DNA, 72 h; series mostly up to 28.7 µM
In general terms: Quantitative high-throughput screening tests each substance at several concentrations.

For one test, the system named is ATS189. A digest of the protocol: (§1)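 Readout was DNA-dye fluorescence from lysed cultures, ex 485/em 535 nm. Parasitized red cells had grown 72 h with compound; data scaled between 0.29 uM artemisinin and DMSO wells and corrected using vehicle-only plates.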
The next test has as its system ATS95. A digest of the protocol: as §1
A further test concerns C2A. Summed up:
as §1

The next test deals with CP185. A digest of the protocol: as §1
A further test deals with CP191. A digest of the protocol:
as §1

The subject of the next test is CP192. A digest of the protocol: as §1
Another test relates to CP194. Summed up:
as §1

The subject of the next test is CP201. Summed up: as §1
A further test deals with CP203. Summed up:
as §1

A further test deals with CP211. Summed up: as §1
In the next test the test system is CP215. Summed up:
as §1

For the next test, the system named is CP217. A digest of the protocol:
as §1

The next test relates to CP237. A digest of the protocol: as §1
The test system of another test is CP238. A digest of the protocol: as §1
In a further test the test system is CP250. A digest of the protocol:
as §1

Another test relates to CP252. Summed up: as §1
A further test concerns CP256. Summed up:
as §1

Another test has as its system CP260. A digest of the protocol:
as §1

In a further test the test system is CP247. Summed up: as §1
A further test relates to CP262. Summed up: as §1
Potency means the concentration at half of the fitted maximal effect.

`CC(C)Nc1cccnc1N1CCN(C(=O)c2cc3cc(NS(C)(=O)=O)ccc3[nH]2)CC1`: the Potency result with ATS189, in the test with ATS95, with C2A, in the test with CP185, in the test with CP191 and in the test with CP192 was “inactive” in each case. Further, the Potency result in the test on CP194, in the test on CP201, in the test with CP203, in the test on CP211, in the test with CP215 and in the test on CP217 was “inactive” in each case. Also, the Potency result in the test with CP237, in the test with CP238, with CP250, in the test with CP252, in the test with CP256 and in the test with CP260 was “inactive” in each case.

For the compound `N=C(N)N1CCc2ccccc2C1`, the Potency result with ATS189, in the test with ATS95, in the test on C2A, with CP185, with CP191 and in the test with CP192 was “inactive” throughout. The Potency result with CP194, in the test with CP201, in the test with CP203, in the test with CP211, in the test on CP215 and in the test with CP217 was “inactive” throughout. Besides, the Potency result with CP237, in the test on CP238, in the test with CP247, with CP250, in the test with CP252 and in the test with CP256 was “inactive” each time. The Potency entry in the test on CP262 is “inactive”.

As to `O=C(Nc1ccc([N+](=O)[O-])cc1)Nc1ccc([N+](=O)[O-])cc1`, the Potency result in the test with ATS189, in the test with ATS95, in the test with C2A, with CP185, with CP191 and in the test on CP192 was “inactive” in each case. Further, the Potency entry in the test on CP194, in the test with CP201, with CP203, with CP211, with CP217 and in the test on CP238 was “inactive” in each case. The Potency entry in the test with CP247, in the test on CP250, in the test on CP252, in the test with CP256 and in the test with CP262 was “inactive” throughout. Further, the figures for the Potency in the test on CP237 and in the test on CP260 were 3.98 µM (active) and 3.55 µM (active), respectively.

For `NCCNc1cccc2ccccc12`, the Potency result in the test with ATS189, with ATS95, in the test with C2A, in the test on CP185, with CP191 and with CP192 was “inactive” each time. Moreover, the Potency result in the test on CP194, with CP201, with CP203, in the test on CP211, in the test on CP215 and in the test with CP217 was “inactive” throughout. The Potency entry in the test on CP238, in the test on CP247, with CP250, in the test on CP252, in the test with CP256 and in the test on CP260 was “inactive” throughout. Further, the Potency result with CP262 is “inactive”.

Consider `CC1(COc2ccc(CC3SC(=O)NC3=O)cc2)CCCCC1` (stereo not given), for which the Potency entry in the test with ATS189, with ATS95, in the test with C2A, in the test on CP185, in the test with CP191 and with CP192 was “inactive” throughout. Further, the Potency result in the test with CP194, in the test on CP201, with CP203, in the test on CP211, with CP215 and in the test with CP217 was “inactive” in each case. Moreover, the Potency result in the test on CP237, in the test on CP238, in the test with CP250, in the test with CP252, in the test on CP256 and with CP260 was “inactive” throughout. For the same compound, the Potency result in the test with CP262 was “inactive”.

Take `CC(C)(C)NC[C@H](O)COc1cccc2c1CCCC2=O`: the Potency result in the test on ATS189, in the test with ATS95, in the test on C2A, in the test with CP185, in the test on CP191 and in the test with CP192 was “inactive” each time. Further, the Potency entry with CP194, in the test on CP201, with CP203, in the test with CP211, with CP217 and with CP237 was “inactive” in each case. Also, the Potency entry in the test on CP238, with CP247, in the test with CP250, with CP252, in the test on CP256 and with CP260 was “inactive” throughout. Also, the Potency result in the test with CP262 was “inactive”.

Regarding `Cc1cccc(C)c1NC(=O)c1ccccc1C(=O)O`, the Potency result in the test on ATS189, in the test on ATS95, in the test with C2A, with CP185, in the test with CP191 and in the test with CP192 was “inactive” throughout. In addition, the Potency entry in the test on CP194, in the test with CP201, with CP203, in the test on CP211, in the test with CP215 and with CP217 was “inactive” in each case. The Potency entry in the test on CP237, in the test with CP238, in the test on CP247, in the test with CP250, in the test with CP252 and in the test on CP260 was “inactive” throughout. Besides, in the test with CP262, the Potency entry was “inactive”.

For `C/C=C/c1ccc(O)c(OC)c1`, the Potency result in the test on ATS189, in the test on ATS95, with C2A, with CP185, in the test with CP191 and with CP192 was “inactive” each time. Also, the Potency entry in the test with CP194, in the test with CP201, with CP203, in the test on CP211, in the test on CP217 and in the test on CP237 was “inactive” in each case. Further, the Potency entry in the test on CP238, in the test on CP247, with CP250, in the test on CP252, in the test with CP256 and in the test on CP260 was “inactive” in each case. Further, the Potency result in the test with CP262 was “inactive”.

As to `CCC1Nc2cc(Cl)c(S(N)(=O)=O)cc2S(=O)(=O)N1` (stereo not given), the Potency result in the test with ATS189, in the test on ATS95, in the test with C2A, in the test with CP185, with CP191 and in the test with CP192 was “inactive” throughout. Further, the Potency entry with CP194, in the test on CP201, in the test with CP203, in the test on CP211, in the test on CP215 and in the test on CP217 was “inactive” each time. Besides, the Potency entry in the test on CP237, with CP238, in the test with CP247, with CP250, in the test with CP252 and with CP256 was “inactive” each time. Further, the Potency entry in the test on CP260 and in the test on CP262 was “inactive” in each case.

For the compound `C#C[C@]1(O)CC[C@H]2[C@@H]3CCc4cc(OC)ccc4[C@H]3CC[C@@]21C`, the Potency result with ATS189, in the test with ATS95, in the test on C2A, with CP185, with CP191 and with CP192 was “inactive” in each case. Further, the Potency entry with CP194, in the test with CP201, in the test with CP211, in the test with CP215, with CP217 and in the test on CP237 was “inactive” in each case. Further, the Potency result in the test on CP238, with CP247, in the test with CP250, in the test with CP252, in the test on CP256 and in the test on CP260 was “inactive” each time. In addition, the Potency result in the test with CP262 is “inactive”.

For the compound `C[N+]1(C)CCC(=C(c2ccccc2)c2ccccc2)CC1`, the Potency result in the test with ATS189, in the test on ATS95, in the test with C2A, in the test on CP185, with CP194 and in the test on CP201 was “inactive” in each case. For the same compound, the Potency result in the test on CP203, in the test on CP211, in the test on CP215, in the test on CP217, in the test on CP237 and in the test on CP238 was “inactive” throughout. Further, the Potency result in the test on CP247, with CP250 and in the test with CP252 was “inactive” each time.
